Assay outcomes (PubChem BioAssay)
Compounds with a hit are over-represented: about 3.1% of the library has one in this group of screens.
Wnt bcat act = Wnt/beta-catenin pathway activators, primary screen, cell-based, plate reader, single point. Wnt/beta-catenin reporter cell assay, activator. activation, % at 9.35 µM. 300,000 compounds, 1.2% hits; in the data active means activation above about 30%, passing the limit was not always enough; inconclusive means no clear call, values can overlap the other calls;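 further: 0% = neutral control wells and 100% = positive control wells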
MITF act = activators of MITF-driven TRPM1 promoter reporter, primary screen, cell-based, SK-MEL-5, luciferase, single point. SK-MEL-5 TRPM1-promoter luciferase, 24 h; % of positive control, neutral wells = 0. activation, % at 12.5 µM. 300,000 compounds, 0.75% hits;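 active means mean activation of at least 80% with every replicate also reaching 80%; inconclusive means mean reaches 80% but some replicate falls short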;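 further: 0% = neutral control wells and 100% = parthenolide positive control wells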
esBAF inh = Bmi1 luciferase reporter increase in mESCs, primary screen, esBAF inhibitor project, mouse ES cells, Bmi1 luciferase knock-in, single point | 24 h; 100% = twice the neutral-well signal | reporter increase, % at 12.5 µM | 350,000 compounds, 2% hits | AID 602393, 2012; in the data active means activation above about 40%; inconclusive means no clear call, values can overlap the other calls;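 further: 0% = median of the plate's neutral control wells and 100% = double that signal; a rise in the Bmi1 reporter signal indicates esBAF inhibition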
C2C12 statin = suppressors of statin myotoxicity in C2C12 myotubes, primary screen, cell-based, single point, plate reader; C2C12 myotubes + simvastatin, ATP luminescence, 48 h; scaled: DMSO 0, geranylgeraniol control 100; rescue of ATP level, % at 7.49 µM; 330,000 compounds, 0.78% hits; AID 602340, 2012;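 active means mean ATP rescue above about 67%, or every replicate alone reaching that limit, limit read from the data, passing the limit was not always enough; inconclusive means no clear call, values can overlap the other calls; inactive means mean under the limit and some replicate under it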;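 further: myotubes were challenged with 10 µM simvastatin during compound exposure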
Rtt109 HAT inh = inhibitors of C. albicans Rtt109/Vps75 HAT, primary screen, biochemical, ThioGlo CoA-SH fluorescence, plate reader; Histone acetyltransferase RTT109 (Candida albicans (strain SC5314 / ATCC MYA-2876)), …; purified Rtt109/Vps75, 4 h; inhibition, % at 34.9 µM; 330,000 compounds, 0.16% hits;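 active means inhibition of at least 50% in every replicate; inconclusive means best replicate reaches 50% inhibition but some replicates fall short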
Target sequence (Q5AAJ8 whole entry, looked up): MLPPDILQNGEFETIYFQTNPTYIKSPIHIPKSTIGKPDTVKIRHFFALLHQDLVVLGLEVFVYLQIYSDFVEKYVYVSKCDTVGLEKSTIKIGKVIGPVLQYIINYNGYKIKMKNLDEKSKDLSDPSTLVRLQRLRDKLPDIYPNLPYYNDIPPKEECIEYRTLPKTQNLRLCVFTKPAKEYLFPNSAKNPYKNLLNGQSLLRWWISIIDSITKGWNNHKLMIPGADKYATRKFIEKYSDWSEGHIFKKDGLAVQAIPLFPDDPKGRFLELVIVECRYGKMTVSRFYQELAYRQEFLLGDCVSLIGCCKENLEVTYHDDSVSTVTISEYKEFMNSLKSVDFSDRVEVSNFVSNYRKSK
Active calls of the source: *; ? = inconclusive; . = no result shown; ! = not confirmed by another sample.

SMILES	Wnt bcat act	MITF act	esBAF inh	C2C12 statin	Rtt109 HAT inh
C/C(=N\Nc1ccccn1)c1ccc(N2CCOCC2)cc1	28.6	58.1	.	.	0.6
O=C(Nc1ccc(Cl)cc1[N+](=O)[O-])c1ccc2c(c1)OCCO2	27.6	69.1	?	-13.7	-8.5
Cn1c(SCC(=O)N2CCN(C(=O)c3ccco3)CC2)nnc1-c1ccc(NS(C)(=O)=O)cc1	-1.6	5.4	-5.9	97.9*	1.0
C[C@@H]1CN([C@@H](C)CO)C(=O)c2cccc(NS(C)(=O)=O)c2O[C@H]1CN(C)S(=O)(=O)c1ccc(F)cc1	.	.	2.6	.	.
C[C@@H]1CN([C@@H](C)CO)C(=O)c2cc(NC(=O)CCCN(C)C)ccc2O[C@H]1CN(C)S(=O)(=O)c1ccc(F)cc1	.	.	-2.7	-7.9	.
CCCS(=O)(=O)N1CCCC(C(=O)NCCN2CCC(Cc3ccccc3)CC2)C1 (stereo not given)	.	-11.2	7.9	116.9*	13.0
O=C(Nc1ccc(Br)cn1)c1ccc(Cl)s1	35.4*	44.0	60.1*	-26.5	-7.0
C[C@@H]1CCCCO[C@@H](CN(C)S(=O)(=O)c2ccc(F)cc2)[C@@H](C)CN([C@@H](C)CO)C(=O)c2cc(NC(=O)CCC(F)(F)F)ccc2O1	.	.	5.7	.	.
COc1ccc(CCNC(=O)CSc2nc(-c3ccco3)cc(C(F)(F)F)n2)cc1OC	-0.6	-1.2	1.4	13.4	2.6
O=C(N[C@@H]1CC[C@@H](CCNC(=O)c2ccccc2F)O[C@H]1CO)c1ccc2c(c1)OCO2	.	.	3.3	4.4	.
CN(C)C(=O)C[C@H]1C[C@H]2c3cc(NC(=O)NC4CCCC4)ccc3O[C@H]2[C@@H](CO)O1	.	.	0.2	4.3	.
CC(C)CCn1c(=O)c2ccccc2n2c(CN3C(=O)NC4(CCC(C)CC4)C3=O)nnc12 (stereo not given)	-5.2	-8.9	-5.1	93.0*	20.7
C[C@H](CO)N1C[C@H](C)[C@@H](CN(C)Cc2ccc3c(c2)OCO3)Oc2ccc(NS(C)(=O)=O)cc2CC1=O	.	.	1.6	-4.5	.
C[C@@H]1CN([C@H](C)CO)C(=O)c2cccc(NC(=O)C3CCCCC3)c2O[C@H]1CN(C)Cc1ccc(C(=O)Nc2ccccc2N)cc1	.	.	3.8	-11.6	.
Clc1ccc(CSc2cc3c(nn2)-c2ccccc2CC3)cc1	.	45.0	52.3*	-26.0	-4.2
COc1ccc(Nc2n[nH]c(C)c2[N+](=O)[O-])cc1	35.0*	79.2	.	.	1.8
Cn1cc([N+](=O)[O-])c(C(=O)Nc2ccc(C3CCCCC3)cc2)n1	46.0*	-4.9	.	.	1.5
O=S(=O)(c1ccccc1F)N1CC[C@@H]2[C@H]1c1cc(-c3ccc(F)cc3)ccc1N[C@@H]2CO	.	.	1.7	-9.1	.
CCOC(=O)c1ccc(N/C=C/C(=O)C(C)(C)C)cc1	77.6*	56.8	.	.	-5.9
C[C@@H]1CN([C@H](C)CO)S(=O)(=O)c2ccc(C#Cc3ccccn3)cc2O[C@H]1CN(C)Cc1ccccc1	.	.	10.4	-25.8	.
Cc1ccc(S(=O)(=O)NCc2cn3c(C)csc3n2)cc1	.	15.7	2.9	9.4	-12.3
O=C(c1cc(COc2cccc(C(F)(F)F)c2)on1)N1CCc2ccccc2C1	0.9	16.7	-11.6	0.3	-4.0
CSc1ccccc1OCc1cc(C(=O)N[C@H]2CCCCNC2=O)no1	29.2	96.2*	65.9*	2.5	-7.1
CC(C)(C)c1ccc(C(=O)NC(=S)N2CCOCC2)cc1	34.3*	103.9*	20.5	-22.4	-12.3
COc1cccc(NC(=O)N(C)C[C@@H]2OCc3cn(nn3)CCCC(=O)N([C@H](C)CO)C[C@@H]2C)c1	.	.	2.9	3.7	.
SMILES	Wnt bcat act	MITF act	esBAF inh	C2C12 statin	Rtt109 HAT inh
C[C@H](CO)N1C[C@H](C)[C@@H](CN(C)C(=O)CCC(F)(F)F)OCCCC[C@H](C)Oc2ccc(NS(=O)(=O)c3cn(C)cn3)cc2C1=O	.	.	0.5	.	.
COc1ccnc(CSC(N)=Nc2ccc(F)cc2)c1	.	30.3	55.7*	-38.3	-16.5
COCC(=O)N1[C@H](C(=O)Nc2ccccc2)[C@@H](CO)[C@@H]2Cn3c(ccc(-c4ccccc4)c3=O)[C@@H]21	.	.	-4.3	-15.0	.
O=C(/C=C/Nc1cccc(C(F)(F)F)c1)c1ccco1	11.9	29.9	.	.	-13.6
Brc1ccc(-n2cnc(-c3ccccc3)c2)cc1	44.9*	45.4	11.6	-5.0	6.1
O=C(O)C(=O)Nc1nc(-c2ccc3c(c2)OCCO3)cs1	6.4	0.3	17.6	5.9	2.3
COc1ccc(C2=NOC(C(=O)NCc3cccs3)C2)cc1 (stereo not given)	0.0	5.0	-3.2	96.7*	-10.9
O=C1NCC2=C1C(c1ccc(Br)cc1)Nc1ccccc1N2 (stereo not given)	.	.	58.1*	7.4	-25.1
COc1ccc(C(=O)/C=C/c2ccc(N(C)C)cc2)c(OC)c1	1.0	.	.	.	7.8
c1ccc2oc(-c3ccn[nH]3)cc2c1	40.0*	.	.	.	-2.7
O=C(O)c1cccc(N/N=C/c2sc(N3CCOCC3)nc2-c2ccccc2)c1	.	38.9	48.4*	-3.7	23.2
CCN(CC)c1ccc(NC(=O)c2ccc(Br)o2)cc1	69.8*	96.7*	43.2*	-28.0	-8.0
COc1cccc(C(=O)NC2=NCCS2)c1	44.4*	.	-30.6	6.5	0.6
C[C@@H]1CN([C@H](C)CO)S(=O)(=O)c2ccc(C#Cc3ccncc3)cc2O[C@H]1CN(C)C(=O)C1CCC1	.	.	7.4	-3.6	.
CSc1ccccc1OCc1cc(C(=O)NC2CCOC(C)(C)C2)no1 (stereo not given)	-0.4	12.0	-0.2	-30.5	-1.3
O=C(COc1cc(=O)n2c(n1)SCCC2)c1ccccc1	1.0	11.3	14.3	114.2*	-4.2
COc1cc(C)ccc1OCC(=O)NC1CCCCCC1	-1.1	?	69.3*	-14.7	0.9
CCc1ccc(C(=O)Nc2cc3c(cc2Cl)OCCCO3)cc1	.	108.9*	69.0*	-18.5	-0.2
COc1ccccc1-c1ccc([C@H]2[C@@H](CO)N(C(=O)NC3CCCCC3)[C@H]2C#N)cc1	.	.	59.4*	-3.6	.
Cc1nc2scc(-c3cccs3)c2c(=O)o1	.	-13.3	.	.	0.8
OC(c1ccc(F)cc1)c1ncc(-c2ccc3ccccc3c2)[nH]1 (stereo not given)	2.1	.	76.2*	-5.3	.
